Assay outcomes as filed in PubChem.
Efa HMGR inh: inhibitors of class II HMG-CoA reductase from Enterococcus faecalis; purified E. faecalis HMGR, NADPH absorbance 340 nm kinetic; 0.41% of 190,000 active; inhibition, % at 10 µM; AID 1066;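 active means inhibition above a set limit, the median over all tested compounds plus 3 SD, cut at about 9.5% in these data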;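 further: enzyme runs in reverse so mevalonate oxidation gives rising NADPH absorbance; 0% = complete reaction with DMSO and 100% = background rate lacking mevalonate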
eIF4H inh: inhibitors of RNA binding by human eIF4H; Q15056; eIF4H fluorescence polarization binding assay; inhibition, % at 35 µM; 0.94% of 290,000 active;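 further: calls also rest on retests at 20 µM and on dose response follow-up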
PABP FP inh: blocks human PABP binding to poly(A) RNA | fluorescence polarization | AID 2014 | 1% of 290,000 active | P11940 | calls only at 35 µM;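 further: calls also rest on retests at 20 µM and on dose response follow-up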
PHOSPHO1 block: PHOSPHO1 (human) inhibition; Q8TCT1; recombinant PHOSPHO1, absorbance phosphatase assay; inhibition, % at 13.3 µM; 1.1% of 290,000 active; AID 1565; in the data active means inhibition above about 60%
Target sequence (Q8TCT1 whole entry, looked up): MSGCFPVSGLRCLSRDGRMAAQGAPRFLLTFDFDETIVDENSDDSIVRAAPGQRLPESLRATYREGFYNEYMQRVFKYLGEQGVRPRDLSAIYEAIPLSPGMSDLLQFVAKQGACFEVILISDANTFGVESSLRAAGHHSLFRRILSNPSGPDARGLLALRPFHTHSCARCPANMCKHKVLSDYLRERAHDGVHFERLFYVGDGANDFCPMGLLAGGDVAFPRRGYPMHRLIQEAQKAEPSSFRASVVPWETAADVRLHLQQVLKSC
MLLE-PAM2 inh: blocks PAM2 peptide binding to the PABP1 MLLE domain; P11940; GST-MLLE / FITC-PAM2 fluorescence polarization; inhibition, % at 20 µM; 0.36% of 360,000 active; AID 588489; in the data active means inhibition above about 35%, passing the limit was not always enough;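 further: plate controls were DMSO wells with GST-MLLE for no effect and wells lacking GST-MLLE protein for full effect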
* hit, by the source's call. In the library only some 2.4% were active in any assay of this set; here they are far more common. Unless noted, how the calls were made is not given here.

For Cc1ccc(/C=C2/NC(=O)N(Cc3ccccc3)C2=O)o1 the results were Efa HMGR inh -5.0, eIF4H inh 32.8, PABP FP inh inactive, PHOSPHO1 block -9.8 and MLLE-PAM2 inh -38.2.
`COc1cc(C2Nc3cccc4cccc(c34)N2)ccc1O` gave eIF4H inh 79.2*, PABP FP inh active, PHOSPHO1 block 34.0 and MLLE-PAM2 inh -10.2.
Screening C[n+]1ccccc1/C=C/c1ccc(F)c(F)c1 returned PHOSPHO1 block -13.0 and MLLE-PAM2 inh -124.7.
For COc1ccc(C(C)=O)cc1CSc1ccc2c(c1)OCCO2 the results were eIF4H inh -3.3, PABP FP inh inactive, PHOSPHO1 block 24.0 and MLLE-PAM2 inh 28.2.
CCN1C/C(=C/c2cccs2)c2nc3ccccc3c(C(=O)O)c2C1 was read as eIF4H inh 61.6*, PABP FP inh active, PHOSPHO1 block 3.1 and MLLE-PAM2 inh 46.4.
O=[N+]([O-])c1cc(CN2CCCC2)c2cccnc2c1O was read as Efa HMGR inh 0.4, eIF4H inh 86.6*, PABP FP inh inactive, PHOSPHO1 block -16.1 and MLLE-PAM2 inh 15.4.
`CC(=O)NCCNc1nc2cc(-c3cscc3C)sc2c(=O)n1C` gave MLLE-PAM2 inh -12.2.
Screening Oc1ccc2ccccc2c1C1Nc2cccc3cccc(c23)N1 returned Efa HMGR inh -5.8, eIF4H inh 76.6*, PABP FP inh active, PHOSPHO1 block 9.7 and MLLE-PAM2 inh -9.9.
For Cc1c(NC(=O)Oc2ccccc2)sc(=S)n1C the results were Efa HMGR inh -2.7, eIF4H inh -3.3, PABP FP inh inactive, PHOSPHO1 block 5.7 and MLLE-PAM2 inh 38.6*.
`CCCn1c(SC(C(=O)Nc2cc(C)ccc2OC)c2ccccc2)nc2ccccc2c1=O` (configuration not stated) gave Efa HMGR inh -5.5, eIF4H inh -0.4, PABP FP inh inactive, PHOSPHO1 block 1.8 and MLLE-PAM2 inh -62.3.
`CC(C)(O)CCCC(C)(O)c1ccc(C(=O)O)cc1O` (configuration not stated) gave eIF4H inh 84.5*, PABP FP inh inactive, PHOSPHO1 block 26.6 and MLLE-PAM2 inh 14.3.
Screening COc1ccc(NC(=O)C(C)N2C(=O)C3CC=C(Cl)CC3C2=O)cc1 (configuration not stated) returned eIF4H inh -16.6, PABP FP inh inactive, PHOSPHO1 block -2.0 and MLLE-PAM2 inh -9.9.
Screening CCCCn1c(-c2csc(C(C)C)c2)n[nH]c1=S returned Efa HMGR inh 0.1, eIF4H inh 11.5, PABP FP inh inactive, PHOSPHO1 block -9.8 and MLLE-PAM2 inh -51.8.
`CC1CCCN(Cc2c(O)ccc3c2O/C(=C\c2ccco2)C3=O)C1` (configuration not stated) gave Efa HMGR inh -1.2, eIF4H inh 85.1*, PABP FP inh active, PHOSPHO1 block -17.8 and MLLE-PAM2 inh 68.2.
CCc1nn(CC(=O)NCCCN2CCOCC2)c(=O)c2cc3c(OC)cccc3n12 was read as MLLE-PAM2 inh 10.8.
For CC(C)CN(Cc1cc2ccccc2[nH]c1=O)C(=O)c1cccnc1 the results were Efa HMGR inh -1.4, eIF4H inh -10.8, PABP FP inh inactive, PHOSPHO1 block -8.4 and MLLE-PAM2 inh 9.7.
For Cc1ccc(-n2[nH]c(C)c(C=Nc3ccc4[nH]c(=O)[nH]c4c3)c2=O)cc1C the results were Efa HMGR inh -6.0, eIF4H inh 2.6, PABP FP inh inactive, PHOSPHO1 block 12.2 and MLLE-PAM2 inh 67.0*.
CC(=O)Nc1ccc(S(=O)(=O)N2C(C)CCCC2C)cc1 (configuration not stated) was read as eIF4H inh 4.8, PABP FP inh inactive, PHOSPHO1 block 13.4 and MLLE-PAM2 inh 5.8.
CCCOc1ncnc2c1[nH]c1ccccc12 was read as Efa HMGR inh -0.9, eIF4H inh 11.2, PABP FP inh inactive, PHOSPHO1 block 3.8 and MLLE-PAM2 inh -1.5.
Screening Cc1nc(N)sc1-c1csc(Nc2cccc(C(=O)O)c2)n1 returned eIF4H inh 85.1*, PABP FP inh active, PHOSPHO1 block 34.0 and MLLE-PAM2 inh -27.7.
`O=C(CCl)N1N=C(c2ccco2)CC1c1ccco1` (configuration not stated) gave eIF4H inh 53.9*, PABP FP inh active, PHOSPHO1 block 23.9 and MLLE-PAM2 inh 7.0.
Screening COc1cccc(-n2sc3c(c2=S)-c2cc(OC)ccc2NC3(C)C)c1 returned Efa HMGR inh -5.1, eIF4H inh -14.5, PABP FP inh inactive, PHOSPHO1 block 87.9* and MLLE-PAM2 inh -8.7.
For O=C(Nc1ccc2nc(-c3ccco3)[nH]c2c1)c1ccco1 the results were Efa HMGR inh 1.0, eIF4H inh 60.7, PABP FP inh active, PHOSPHO1 block 1.3 and MLLE-PAM2 inh 11.7.
For COc1cccc(NC(=O)COC(=O)CNC(=O)C2CCCCC2)c1 the results were MLLE-PAM2 inh 11.5.
`Cc1ccc(-n2c(CCc3nc4ccccc4[nH]3)n[nH]c2=S)cc1` gave Efa HMGR inh -3.4, eIF4H inh -14.7, PABP FP inh inactive, PHOSPHO1 block 80.6* and MLLE-PAM2 inh 5.0.
NS(=O)(=O)c1ccc(CCNC(=O)CCS(=O)(=O)c2ccc(Br)cc2)cc1 was read as eIF4H inh 89.6*, PABP FP inh inactive, PHOSPHO1 block 15.0 and MLLE-PAM2 inh 3.5.
Clc1ccc(OCc2nnc(SCc3nc4ccccc4[nH]3)n2Cc2ccco2)cc1 was read as Efa HMGR inh 4.2, eIF4H inh 0.7, PABP FP inh inactive, PHOSPHO1 block 73.6* and MLLE-PAM2 inh -137.8.
COc1ccccc1/C=N/NC(=O)c1ccc(NC(=O)c2cccc([N+](=O)[O-])c2)cc1 was read as Efa HMGR inh -3.9, eIF4H inh 1.6, PABP FP inh inactive and PHOSPHO1 block 16.2.
Cc1nc(CCNC(=O)CC2C(=O)NCCN2CC(C)C)nc2c1CCC2 (configuration not stated) was read as eIF4H inh 12.8, PABP FP inh inactive, PHOSPHO1 block 2.6 and MLLE-PAM2 inh 10.5.
For Cc1ccc(-c2cc(C(=O)NCc3ccco3)c3ccccc3n2)o1 the results were Efa HMGR inh -1.5, eIF4H inh 85.6*, PABP FP inh active, PHOSPHO1 block -20.1 and MLLE-PAM2 inh 15.5.
For O=C(COC(=O)/C=C/c1cccc(F)c1)Nc1cccc(S(=O)(=O)NC2=NCCCCC2)c1 the results were MLLE-PAM2 inh -5.3.
For CCOC(=O)c1[nH]cnc1C(=O)Nc1ccc(F)cc1 the results were Efa HMGR inh -3.1, eIF4H inh 16.5, PABP FP inh inactive, PHOSPHO1 block 47.7 and MLLE-PAM2 inh -6.0.
`COc1ccc2cc(C(c3nnnn3C3CCCC3)N3CCc4ccccc4C3)c(=O)[nH]c2c1` (configuration not stated) gave Efa HMGR inh -1.4, eIF4H inh 1.6, PABP FP inh inactive, PHOSPHO1 block 97.8* and MLLE-PAM2 inh 40.8*.
`Cc1noc(C)c1CSCC(=O)OCC(=O)Nc1ccc(OC(F)(F)F)cc1` gave MLLE-PAM2 inh 4.0.
